Here are results for 70 molecules from ChEMBL document CHEMBL4513216, “Probing the Open Global Health Chemical Diversity Library for Multistage-Active Starting Points for Next-Generation Antimalarials” (ACS Infect Dis, 2020).

Structures are written as SMILES. Among all 69,000 compounds or so, about 8,600 (12%) showed an effect of 50% or more. This excerpt belongs to a sample that is enriched for strong results.

The test system of this assay is Plasmodium berghei. Nature of the assay: Screen against P. berghei liver stage (PbLuc), transformed with Luciferase, at 10uM. Type of assay: functional, HepG2. The conditions noted are these: tested at 10 uM.
Take `CCn1cnnc1CNC(=O)c1cc(Cl)ccc1OC`: the INHIBITION was -9.98%.

With `Cc1nc2c(c(NC3CCN(Cc4ccccc4)CC3)n1)CCNCC2`, the INHIBITION is reported as -4.28%.

Take `CC(CNS(C)(=O)=O)c1ccc(F)c(F)c1` (stereo not given): the INHIBITION worked out at 60.4%.

In the case of `CCc1nc(N2CCN(c3ncccn3)CC2)c2cnn(C)c2n1`, the INHIBITION is on record as -3.55%.

Consider `CCNc1cc2c(nn1)CCN(C(=O)c1ccc(-n3cnnc3)cc1)C2`, for which the INHIBITION is recorded as 19.6475%.

Regarding `c1ccc([C@@H]2CN(Cc3cccnc3)C[C@H]2c2cc[nH]n2)cc1`, the INHIBITION amounted to 27.2%.

In the case of `O=C(COCC(F)(F)C(F)F)N1CCC(c2ncc[nH]2)CC1`, the INHIBITION worked out at 40.6%.

For `CC(C)CNC(=O)NC(=O)CNc1ccccc1SCC(C)C#N` (stereo not given), the INHIBITION is on record as -7.9%.

In the case of `O=C(CC1CCN(c2cccnn2)CC1)NC1CCOCC1`, the INHIBITION is listed as 3.48%.

As for `Cn1cc(CN2CCc3onc(C(=O)Nc4cccnc4)c3C2)cn1`, the INHIBITION turned out to be 43.4%.

Take `CC(C)NC(=O)C1c2c(ncn2C(C)C)CCN1Cc1ccccc1` (stereo not given): the INHIBITION came out at 8.67%.

`Cc1nc(COC[C@@H]2CCC[C@@]23CN(C)CCO3)cs1`: the INHIBITION stood at 48.6%.

With `CCC(Nc1nc(CCN)nc2ccccc12)c1cc(C)ccn1` (stereo not given), the INHIBITION is recorded as -1.25%.

Regarding `O=C(c1ccco1)N1CCCC(c2cc(C(F)(F)F)[nH]n2)C1` (stereo not given), the INHIBITION is given as 36.1%.

As for `Cc1nccn1CCC1CCCCN1C(=O)c1ccc(N(C)C)cc1` (stereo not given), the INHIBITION was 66.9%.

As to `O=C(Cc1nc(-c2ccncc2)n[nH]1)NCCCN1CCOCC1`, the INHIBITION came to 66.3%.

Regarding `CCc1ccc(-c2ncc3c(n2)N(C)CCN(CCN(C)C)C3=O)cc1`, the INHIBITION is 79.7%.

Regarding `CCn1cnnc1C1CCN(C(=O)c2cc(OC)ccc2OC)CC1`, the INHIBITION is recorded as 23.7%.

As to `Cc1ccsc1[C@@H]1CCN(C(=O)c2ccc(-c3cc[nH]n3)cc2)C[C@H]1O`, the INHIBITION is 16.1%.

Consider `CS(=O)(=O)NC[C@H]1Cn2c(-c3ccccc3)cnc2CO1`, for which the INHIBITION is 25.3%.

In the case of `CN(C)c1nc2n(c(=O)n1)CCN2C(=O)Nc1cccc(Cl)c1`, the INHIBITION was 78.1%.

Take `Cc1noc(C(C)C)c1C(=O)NCCC(=O)N1CCCCC1`: the INHIBITION was -18%.

Turning to `COc1cccc(-c2nccc(C3CCCN3C)n2)c1` (stereo not given), the INHIBITION is 21.1%.

On to `Nc1no[n+]([O-])c1C(=O)NCc1cccnc1`, for which the INHIBITION worked out at 42.8%.

Regarding `Cc1ncnc(NCCCN2CCCCC2CO)c1C` (stereo not given), the INHIBITION is reported as -17.8%.

Turning to `O=C1CCCN1CCCC(=O)N1CCCC(Cc2cccnc2)C1` (stereo not given), the INHIBITION is 41.2%.

As to `CC(c1ccccc1)N1CCC(NC(=O)CCc2ccsc2)CC1` (stereo not given), the INHIBITION came to 4.22%.

Consider `Cc1nc(C2CCCN(C(=O)C3=NN(C(C)C)C(=O)CC3)C2)no1` (stereo not given), for which the INHIBITION worked out at 58.3%.

As to `O=C(c1ccnnc1)N1CC[C@]2(C[C@H](Oc3ncccc3F)CO2)C1`, the INHIBITION is -29.3%.

As for `COc1ccc(CSc2nnc(N)n2C2CC2)cc1F`, the INHIBITION is -16.3%.

Consider `O=C(c1cccc(-c2ncc[nH]2)c1)N1CC[C@H](CO)[C@@H](O)C1`, for which the INHIBITION worked out at -12.1%.

As for `COCCNC(=O)c1cc(-n2cccc2)ccc1Cl`, the INHIBITION amounted to 22.2%.

In the case of `Cc1nc(C)n(CC2CCCN(Cc3cccc(F)c3F)C2)n1` (stereo not given), the INHIBITION is on record as 31.2%.

Regarding `CCCC(=O)N(C)C(c1cccc(F)c1)c1ccccn1` (stereo not given), the INHIBITION was determined as 13.6%.

As to `CC(C)N1CCOC(CC(=O)N2CCCN(Cc3cccs3)CC2)C1` (stereo not given), the INHIBITION is 28.5%.

Turning to `Cc1cn2nc(N3CCCCC3Cn3cccn3)sc2n1` (stereo not given), the INHIBITION is given as 11.6%.

As for `CCn1c(C)nnc1SCCNc1nc(C)ncc1S(C)(=O)=O`, the INHIBITION is recorded as -22.4%.

`O=C(CCc1cccc(C2CCNCC2)n1)N1CCCCC1`: the INHIBITION turned out to be -3.94%.

`Cc1c(NC(C)C(C)C)cccc1C(=O)NCc1nnc(C)n1C` (stereo not given): the INHIBITION is listed as -20.8%.

Take `COc1cccnc1NC(=O)COc1ccc(F)cc1F`: the INHIBITION was 33.5%.

On to `CCC(=O)N1CCCC1c1csc(Nc2cnccn2)n1` (stereo not given), for which the INHIBITION was determined as -4.82%.

Turning to `O=C(C1CCN(c2cccnn2)C1)N1CCOCC1` (stereo not given), the INHIBITION is 18.3%.

As for `CCOc1nc2cnccc2n(CC(=O)NCCc2ccccc2)c1=O`, the INHIBITION was 33.9%.

Take `Fc1ccc(-c2nc(CNC3CCc4ncnn4C3)co2)cc1` (stereo not given): the INHIBITION was 23.7%.

Regarding `CS(=O)(=O)NCCNC(=O)Cc1ccc(Br)s1`, the INHIBITION was -62.1%.

As for `CC(C)N(C)Cc1n[nH]c2c1CCN(C(=O)c1cc[nH]n1)C2`, the INHIBITION amounted to 8.03%.

For `CN1CCN([C@H]2CCN(C(=O)c3nn(C)cc3Cl)C[C@H]2CCCO)CC1`, the INHIBITION was determined as 8.7%.

Turning to `COc1ccc(CN2CCCC3(CCN(c4ccsc4)C3=O)C2)cc1` (stereo not given), the INHIBITION is listed as 72.8%.

As to `CC(C)c1nccc(N2CCN(CC(=O)N3CCOCC3)CC2)n1`, the INHIBITION came to -0.96%.

`CCCN1CCC=C(C2c3nc[nH]c3CCN2C(=O)c2ccco2)C1` (stereo not given): the INHIBITION was 25.1%.

For `CC(C)COC(C)C(=O)NCCNC(=O)C(C)C` (stereo not given), the INHIBITION was 36.8%.

With `CC(OCC1CC1)C(=O)Nc1cccc(C(=O)Nc2ccncc2)c1` (stereo not given), the INHIBITION was found to be 82.4%.

As to `CN(CCCc1cc(-c2ccccc2)no1)S(C)(=O)=O`, the INHIBITION was found to be -42.55%.

With `CCOc1ccc(N2CCCN=C2NC(=O)c2ccc(OC)cc2)cc1`, the INHIBITION is -8.07%.

In the case of `Cc1cc(NC(=O)CN(CC(C)O)c2ccccc2)on1` (stereo not given), the INHIBITION is on record as 51.3%.

Consider `CCN1CCCC1CNC(=O)Cc1c(-c2ccc(Cl)cc2)n[nH]c1C` (stereo not given), for which the INHIBITION came to 14.4%.

Regarding `O=C(c1ccccc1)N(CC1CC1)c1cccnc1`, the INHIBITION is 39.7%.

Regarding `CCN1CCC2(CC1)CC(NC(=O)N(C)C)c1cc(C)ccc12` (stereo not given), the INHIBITION is 12.2%.

Take `CN(CC(=O)N1CC(C)(C)[C@@](C)(O)C1)Cc1ccncc1`: the INHIBITION was 59.1%.

Consider `Cn1ncc2c(NCC3CCCN3c3cccnn3)ncnc21` (stereo not given), for which the INHIBITION is 21.5%.

Turning to `O=C(c1ccc(Br)o1)N1CCN(Cc2ccc(F)cc2)CC1`, the INHIBITION was 62.5%.

`Cc1nn(C)c2nc(-c3ccccn3)nc(NC[C@@H]3CCCO3)c12`: the INHIBITION is on record as 10.4%.

As to `CCN(C)C(=O)CCN(C)Cc1cnc(C)s1`, the INHIBITION amounted to 50.4%.

Turning to `CCSc1cncc(N2CCC(C(=O)NC(C)C(C)C)CC2)n1` (stereo not given), the INHIBITION was -26.2%.

With `CCc1nc2c(c(NC3CCC3)n1)CCN(C(=O)CO)CC2`, the INHIBITION is reported as 53.2%.

`O=C(NCCNC(=O)c1scnc1Cl)c1ccccc1`: the INHIBITION is recorded as 30.3%.

Regarding `Cc1nonc1CN(C)c1nc(-c2ccco2)nc2c1CCN(C)CC2`, the INHIBITION was determined as 75.4%.

On to `Fc1ccc(CN2CCCC(c3nnc(-c4cnccn4)o3)C2)cc1F` (stereo not given), for which the INHIBITION is recorded as 58.6%.

Turning to `CN1C(=O)CO[C@H]2CN(C(=O)c3ccc4c(c3)CCCC4)C[C@@H]21`, the INHIBITION is -3%.

In the case of `CC(C)OCC(=O)N1CCC(c2ncncc2-c2ccnc(N)c2)C1` (stereo not given), the INHIBITION is given as 8.12%.
